D1 allo mod – D1 dopamine receptor (human) allosteric modulation; B-score at 10 µM; P21728; HEK293 D1, CRE-luciferase, dopamine EC30 potentiation; actives deviate in either direction; actives 5.9% (n = 58,000);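 active = luminescence count or its row- and column-corrected plate score outside the 99.7% band of the plate's sample wells, on either side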
Target sequence (P21728 whole entry, looked up): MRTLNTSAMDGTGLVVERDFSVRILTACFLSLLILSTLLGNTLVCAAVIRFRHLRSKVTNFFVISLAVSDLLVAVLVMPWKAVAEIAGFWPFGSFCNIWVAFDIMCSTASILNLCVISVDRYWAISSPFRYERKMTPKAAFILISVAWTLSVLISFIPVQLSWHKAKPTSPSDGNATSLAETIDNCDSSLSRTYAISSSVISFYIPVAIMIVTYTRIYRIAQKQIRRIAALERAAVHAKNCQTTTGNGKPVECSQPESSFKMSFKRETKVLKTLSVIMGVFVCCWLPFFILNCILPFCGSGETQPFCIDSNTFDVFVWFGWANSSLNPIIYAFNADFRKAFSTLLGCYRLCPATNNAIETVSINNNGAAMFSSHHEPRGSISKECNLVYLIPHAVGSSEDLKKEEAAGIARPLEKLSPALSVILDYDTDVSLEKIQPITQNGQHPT
BAP1 inh – human BAP1 deubiquitinase inhibition. Q92560. recombinant BAP1, Ub-AMC hydrolysis fluorescence kinetic; active compounds read low. calls only at 20 µM. actives 0.48% (n = 72,000). AID 436;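 active = activity remaining at or below 50% of control, provided the compound also passes the data quality filters; inactive = the rest, including low values that fail the filters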;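 also: 100% = DMSO wells rate and 0% = substrate alone blank rate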
DAT uptake mod – modulates human dopamine transporter uptake under cocaine. B-score at 10 µM. Q01959. LLC-PK1 hDAT cells, [14C]-dopamine uptake with cocaine IC80; actives deviate in either direction. actives 1.3% (n = 110,000);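 active = Z score or B-score, a plate-position-corrected score, falls beyond the plate's 99.7% confidence bounds, in either direction; inactive = both scores lie inside the 99.7% bounds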;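 also: scored against the spread of the other compound wells on the same plate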
The depositor's hits bear a star; i = inactive; nt = no result given; + = active, no number. Many of the other results were omitted from the sample, so hits are more common in it than they were.

SMILES | D1 allo mod | BAP1 inh | DAT uptake mod
CCc1ccc2[nH]c(=O)c(CN(CCCN3CCOCC3)C(=O)Nc3cccc(Cl)c3)cc2c1 | 0.399 | i | 3.31*
COC(=O)c1nn(-c2ccccc2)ccc1=O | nt | nt | -1.59
COc1ccc(OC)c(C(=O)CSc2nc3c(c(=O)n(C)c(=O)n3C)n2C(C)C)c1 | 6.07* | i | -0.48
CCSC1=C(C#N)C2(CCCC2)C(C#N)=C(N)N1 | 1.45 | i | -2.72*
O=C(Nc1nc2cc3c(cc2s1)OCO3)C1=COCCO1 | -8.33* | i | -1.06
NC(=O)c1ccccc1NC(=O)c1ccccc1CCc1ccccc1 | nt | i | nt
CCC(=O)Nc1ccc(C)cc1C | nt | i | nt
O=C1Nc2ccc(I)cc2/C1=C/c1cc(Br)c(O)c(Br)c1 | nt | + | nt
COc1ccccc1C(=O)Nc1cccc2c1C(=O)c1ccccc1C2=O | nt | i | nt
O=C(CCN1C(=O)c2ccccc2C1=O)Oc1ccc2c(c1)oc(=O)c1ccccc12 | nt | i | nt
CCOc1ccc2c(c1)sc(=NC(=O)c1ccc(S(=O)(=O)N3CC(C)CC(C)C3)cc1)n2C (stereo not drawn) | nt | i | nt
COc1ccc(CN(Cc2nc3ccccc3c(=O)[nH]2)C(=O)NC2CCCCC2)cc1 | 1.17 | i | 1.12
CCc1ccccc1NC1=C(Cl)C(=O)N(c2cccc(Cl)c2)C1=O | nt | i | nt
CCCCOc1ccc(S(=O)(=O)NNC(=O)C2Cc3c(ccc4ccccc34)O2)cc1 (stereo not drawn) | nt | nt | -0.0746
CC(=O)Nc1ccc2nc(SCc3c(C)cc(C)c(C(C)=O)c3C)sc2c1 | nt | i | nt
Cc1ccccc1S(=O)(=O)Cc1ccc(C(=O)NCc2cccs2)o1 | nt | nt | -8.35*
CCC(O)CNc1nc(-n2nc(C)cc2C)nc2sc3c(c12)CCCC3 (stereo not drawn) | 0.756 | i | nt
CCCCOc1ccc2c(=O)c(-c3ccccc3OC)coc2c1 | nt | i | nt
Cc1nc2oc3c(NCc4ccccc4)ncnc3c2c2c1COC(C)(C)C2 | 8.47* | i | nt
NNC(=O)c1cc2c(s1)CCCCCC2 | nt | nt | -0.659
Nc1ncnc2c1ncn2CCN1CCOCC1 | -0.319 | i | -0.544
Cc1cc2ccccc2c(=O)n1CC(=O)NCC(=O)N1CCN(c2cccc(Cl)c2)CC1 | -0.457 | i | 1.14
O=C(Nc1ccc(-c2nc3ccccc3o2)cc1)C1CCCO1 (stereo not drawn) | -5.22* | i | -0.426
CCN(CC)Cc1nc2c(c(=O)[nH]1)C1(CCCC1)Cc1ccccc1-2 | nt | nt | 0.391
CCCn1c(SCC(=O)Nc2ccc3c(c2)OCO3)nc2c1c(=O)n(C)c(=O)n2C | 4.78* | i | -0.712
SMILES | D1 allo mod | BAP1 inh | DAT uptake mod
Cc1nc2sc3c(NCc4ccco4)ncnc3c2c2c1COC(C)(C)C2 | nt | i | 0.432
COc1ccccc1-c1nnc(SCc2nc3ccccc3s2)n1C | nt | nt | -0.152
O=C(c1ccc(Br)o1)N1CCN(C/C=C/c2ccccc2)CC1 | -3.68* | i | 1.42
CCCOC(=O)C1=C(C)N(C)C(=O)NC1c1cc(Cl)c(O)c(OC)c1 (stereo not drawn) | nt | i | nt
CSc1nc(N2CCOCC2)c2c3c(sc2n1)CCC3 | 8.53* | nt | -0.0343
COc1cccc(C=Nc2cccnc2)c1O | 0.539 | i | -6.95*
O=C(CSCSCC(=O)Nc1ccc2c(c1)OCO2)Nc1ccc2c(c1)OCO2 | 1.05 | i | -0.362
COc1cccc2sc(=NC(=O)c3ccc(S(=O)(=O)N4CCCc5ccccc54)cc3)n(C)c12 | nt | i | nt
COc1ccc(C=Nc2ccc3c(c2)c2nc4ccccc4nc2n3C)c(O)c1 | nt | i | nt
O=C(c1ccco1)N1CCN(C(=O)c2cccc3c2C(=O)N(Cc2cccnc2)C3)CC1 | -0.413 | i | -0.393
Cc1ccc(-c2nnn(CC(=O)N3CCCc4ccccc43)n2)cc1 | nt | nt | -7.78*
Fc1ccc(-c2nc3nc4ccccc4nc3n2Cc2ccco2)cc1 | 0.324 | i | 0.00445
COc1ccc2oc(=O)c(-c3nc4ccccc4[nH]3)cc2c1 | nt | i | nt
CCSC1=C(C#N)C(c2cccc(OC)c2)CC(=O)N1 (stereo not drawn) | -0.525 | i | -0.412
CC(=O)Nc1cccc(-c2csc(Nc3ccccn3)n2)c1 | nt | nt | 2.52*
CCC(=O)N1CCc2cc(S(=O)(=O)N3CCc4ccccc4C3)ccc21 | 0.632 | i | -1.69
Cc1cc(C)n2nc(-c3sccc3-n3cccc3)cc2n1 | nt | nt | -2.61*
COc1ccc(C2NC(=O)NC(C)=C2C(=O)OCCOc2ccccc2)c(OC)c1 (stereo not drawn) | nt | i | nt
O=C(NCCN1CCOCC1)c1ccc(Cl)cc1 | -0.458 | i | 1.25
Cc1ccccc1NC(=O)CC(O)(C(F)(F)F)C(F)(F)F | nt | nt | -1.33
Cc1cc2oc(=O)cc(C)c2cc1[N+](=O)[O-] | nt | i | nt
COc1ccc2oc(=O)c(C(=O)N3CCN(c4ccccc4)CC3)cc2c1 | -0.712 | i | 3.42*
CN(C)C=NCCn1c(N2CCOCC2)nc2c1c(=O)n(C)c(=O)n2C | -3.78* | i | -0.871
CCN1C(=O)c2cccc3c(NC(=O)c4ccc(Cc5ccccc5)cc4)ccc1c23 | nt | i | nt
Cc1ccc(S(=O)(=O)NCc2cn3c(C)csc3n2)cc1 | nt | i | -0.605
SMILES | D1 allo mod | BAP1 inh | DAT uptake mod
COc1ccc(C(C#N)Nc2ccccc2)cc1 (stereo not drawn) | nt | nt | 4.57*
CC1=C(C)CS(=Nc2ccccc2)N(S(=O)(=O)c2ccccc2)C1 (stereo not drawn) | nt | i | nt
O=C1c2c(O)cc(O)cc2O[C@@]12c1c(cc(O)c3c1O[C@H](c1ccc(O)cc1)[C@@H](O)C3)O[C@@H]2c1ccc(O)cc1 | nt | nt | 2.16*
Cc1ccc(C(=O)N2c3ccc(F)cc3CCC2C)o1 (stereo not drawn) | 0.0551 | i | -1.5
CCCc1cc(=O)oc2cc3oc(C)c(C)c3cc12 | 1.35 | i | nt
CC(=O)OC1CCC2(C)C(CCC3C2CCC2(C)C3CC(O)C2(O)C(C)=O)C1 (stereo not drawn) | nt | i | nt
O=C(c1ccc2c3n(nc2c1)-c1ccccc1CO3)N1CCCCC1 | nt | nt | 2.56*
COc1ccccc1Nc1nc(N)nc(CN2CCC(Cc3ccccc3)CC2)n1 | -1.87 | i | 1.32
CCOC(=O)N1CCN(C(=O)C2CCC(C(=O)N3CCN(C(=O)OCC)CC3)CC2)CC1 (stereo not drawn) | -0.461 | i | nt
Cc1cc(N)n2ncc(-c3ccccc3)c2n1 | 1.52 | i | 0.518
O=C(Cn1c2ccccc2c(=O)c2ccccc21)Nc1ccc2c(c1)OCCO2 | nt | i | nt
COc1nc(C)ccc1-c1noc(-c2ccccn2)n1 | -4.06* | i | 0.573
c1ccc(Cn2c(-c3cncs3)nc3ccccc32)cc1 | nt | nt | -1.33
COc1ccc2c(c1)c(CC(=O)O)c(C)n2C(=O)c1ccc(Cl)cc1 | 0.241 | i | 4.13*
CC1=C(C(=O)OCc2ccccc2)C(c2ccccc2OS(=O)(=O)c2ccc(C)cc2)NC(=O)N1CCCC(=O)O (stereo not drawn) | nt | nt | 2.5*
Oc1cc(O)c2c(c1)O[C@H](c1ccc(O)c(O)c1)[C@@H](O)C2 | nt | i | -0.749
CC(=O)OCC(=O)NCc1ccc2c(c1)OCO2 | 0.361 | nt | -1.27
CCC(C(=O)NC1CCCC1)N(Cc1cccs1)C(=O)Cn1nnc(-c2ccc(OC)c(OC)c2)n1 (stereo not drawn) | nt | nt | 0.61
COc1ccc(CNc2nc3c(c(=O)n(Cc4ccc(Br)cc4)c(=O)n3C)n2C)cc1 | -2.71* | i | 0.403
CCOC(=O)c1sc(=NC(=O)c2cccc(OC)c2)n(C)c1C | 0.552 | i | -0.317
